# Whole data set: some 2,900 compounds, median “NF-kB SEAP reporter activity, fold change vs agonist alone” near 0.99, cut for the highest 2% near 2.6. Only a selection was taken, and the highest values are over-represented in it overall.
# Tests used:
# RAW-Dual [1] = assay: NF-kB SEAP reporter activity, fold change vs agonist alone; higher = enhanced NF-kB activity; conditions: library stock concentration (final ~1000-fold dilution): 10 mM
# Method in brief: (§1)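 RAW-Dual macrophages were seeded in DMEM at 50,000 cells/well in 384-well plates, given 50 nL of library stock by pin tool, and given a PRR agonist 1 h later. Plates were held at 37 °C, 5% CO2 for 20 hours, after which supernatant was read for IRF by QuantiLuc luminescence and for NF-κB by QuantiBlue absorbance at 620 nm. Reporter activity is expressed as fold change over wells that received agonist alone. A well was called cytotoxic when IncuCyte confluency fell below 70% of agonist controls in both mask sets.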
# RAW-Dual [2] = assay: NF-kB SEAP reporter activity, fold change vs agonist alone; cytotoxicity flag (confluency mask): not cytotoxic; higher = enhanced NF-kB activity
# Method in brief: as §1
# RAW-Dual [3] = assay: NF-kB SEAP reporter activity, fold change vs agonist alone; cytotoxicity flag (confluency mask): cytotoxic (confluency <70% of control); higher = enhanced NF-kB activity
# Method in brief: as §1
# [4] = cytotoxicity flag (confluency mask): not cytotoxic, agonist: MPLA (TLR4) […]
# [5] = agonist: ODN 1826 (TLR9) 0.5 ug/mL
# [6] = agonist: Pam2CSK4 (TLR2/6) 0.1 ug/mL
# [7] = agonist: Pam3CSK4 (TLR2/1) 0.1 ug/mL
# [8] = cytotoxicity flag (confluency mask): not cytotoxic, agonist: Imiquimod (TLR7) […]
# [9] = cytotoxicity flag (confluency mask): cytotoxic (confluency <70% of control), agonist: Imiquimod (TLR7) […]
# [10] = cytotoxicity flag (confluency mask): cytotoxic (confluency <70% of control), agonist: MPLA (TLR4) […]
smiles,measurement,setting,value
COc1ccc2c(OC3CC4C(=O)NC5(C(=O)NS(=O)(=O)C6CC6)CC5/C=C\CCCCN(C)C(=O)C4C3)cc(-c3nc(C(C)C)cs3)nc2c1C (stereo unspecified),NF-kB SEAP reporter activity,RAW-Dual [1]; [4],1.03
Cc1cnc(C(=O)NC2CCCCC/C=C\C3CC3(C(=O)NS(=O)(=O)C3CC3)NC(=O)C3CC(Oc4nc5ccccc5c5ccccc45)CN3C2=O)cn1 (stereo unspecified),NF-kB SEAP reporter activity,RAW-Dual [1]; [4],0.899
CC(C)(C)OC(=O)NC1CCCCC/C=C\C2CC2(C(=O)NS(=O)(=O)C2CC2)NC(=O)C2CC(OC(=O)N3Cc4cccc(F)c4C3)CN2C1=O (stereo unspecified) (library stock concentration (final ~1000-fold dilution): 10 mM),NF-kB SEAP reporter activity,RAW-Dual [2]; agonist: LPS (TLR4) 0.1 ug/mL,1.01
same,NF-kB SEAP reporter activity,RAW-Dual [2]; [5],0.995
same,NF-kB SEAP reporter activity,RAW-Dual [2]; [6],0.808
same,NF-kB SEAP reporter activity,RAW-Dual [2]; [7],1.03
Cc1cnc(C(=O)NC2CCCCC/C=C\C3CC3(C(=O)NS(=O)(=O)C3CC3)NC(=O)C3CC(Oc4nc5ccccc5c5ccccc45)CN3C2=O)cn1 (stereo unspecified) (library stock concentration (final ~1000-fold dilution): 10 mM),NF-kB SEAP reporter activity,RAW-Dual [2]; agonist: LPS (TLR4) 0.1 ug/mL,0.973
same,NF-kB SEAP reporter activity,RAW-Dual [2]; [5],1.05
same,NF-kB SEAP reporter activity,RAW-Dual [2]; [6],0.744
same,NF-kB SEAP reporter activity,RAW-Dual [2]; [7],0.617
CC(C)(C)OC(=O)NC1CCCCC/C=C\C2CC2(C(=O)NS(=O)(=O)C2CC2)NC(=O)C2CC(OC(=O)N3Cc4cccc(F)c4C3)CN2C1=O (stereo unspecified),NF-kB SEAP reporter activity,RAW-Dual [1]; [8],0.902
same,NF-kB SEAP reporter activity,RAW-Dual [1]; [4],1.01
COc1ccc2c(OC3CC4C(=O)NC5(C(=O)NS(=O)(=O)C6CC6)CC5/C=C\CCCCN(C)C(=O)C4C3)cc(-c3nc(C(C)C)cs3)nc2c1C (stereo unspecified) (library stock concentration (final ~1000-fold dilution): 10 mM),NF-kB SEAP reporter activity,RAW-Dual [2]; agonist: LPS (TLR4) 0.1 ug/mL,3.16
same,NF-kB SEAP reporter activity,RAW-Dual [2]; [5],0.926
same,NF-kB SEAP reporter activity,RAW-Dual [2]; [6],0.842
same,NF-kB SEAP reporter activity,RAW-Dual [2]; [7],0.952
Cl.NCc1c[nH]c(=S)n1C1CCc2c(F)cc(F)cc2C1 (stereo unspecified),NF-kB SEAP reporter activity,RAW-Dual [1]; [8],1.12
same,NF-kB SEAP reporter activity,RAW-Dual [1]; [4],0.889
Cl.NCc1c[nH]c(=S)n1C1CCc2c(F)cc(F)cc2C1 (stereo unspecified) (library stock concentration (final ~1000-fold dilution): 10 mM),NF-kB SEAP reporter activity,RAW-Dual [2]; agonist: LPS (TLR4) 0.1 ug/mL,0.779
same,NF-kB SEAP reporter activity,RAW-Dual [2]; [5],0.895
same,NF-kB SEAP reporter activity,RAW-Dual [2]; [6],0.82
same,NF-kB SEAP reporter activity,RAW-Dual [2]; [7],0.904
COC(=O)c1sccc1S(=O)(=O)Nc1ccc(Nc2ccccc2)cc1OC,NF-kB SEAP reporter activity,RAW-Dual [1]; [8],1.07
same,NF-kB SEAP reporter activity,RAW-Dual [1]; [4],1.11
COc1cc(NS(C)(=O)=O)ccc1Nc1c2ccccc2nc2ccccc12.Cl (library stock concentration (final ~1000-fold dilution): 10 mM),NF-kB SEAP reporter activity,RAW-Dual [3]; agonist: LPS (TLR4) 0.1 ug/mL,2.6
same,NF-kB SEAP reporter activity,RAW-Dual [3]; [5],0.68
same,NF-kB SEAP reporter activity,RAW-Dual [3]; [6],1.05
same,NF-kB SEAP reporter activity,RAW-Dual [3]; [7],0.776
COC(=O)c1sccc1S(=O)(=O)Nc1ccc(Nc2ccccc2)cc1OC (library stock concentration (final ~1000-fold dilution): 10 mM),NF-kB SEAP reporter activity,RAW-Dual [2]; agonist: LPS (TLR4) 0.1 ug/mL,1.72
same,NF-kB SEAP reporter activity,RAW-Dual [2]; [5],0.911
same,NF-kB SEAP reporter activity,RAW-Dual [2]; [6],0.821
same,NF-kB SEAP reporter activity,RAW-Dual [2]; [7],0.872
COS(=O)(=O)[O-].COc1cccc2c1nc1ccccc1[n+]2C (library stock concentration (final ~1000-fold dilution): 10 mM),NF-kB SEAP reporter activity,RAW-Dual [3]; agonist: LPS (TLR4) 0.1 ug/mL,0.473
same,NF-kB SEAP reporter activity,RAW-Dual [3]; [5],0.781
same,NF-kB SEAP reporter activity,RAW-Dual [3]; [6],0.271
same,NF-kB SEAP reporter activity,RAW-Dual [3]; [7],0.272
COS(=O)(=O)[O-].COc1cccc2c1nc1ccccc1[n+]2C,NF-kB SEAP reporter activity,RAW-Dual [1]; [9],0.838
same,NF-kB SEAP reporter activity,RAW-Dual [1]; [10],0.899
COc1cc(NS(C)(=O)=O)ccc1Nc1c2ccccc2nc2ccccc12.Cl,NF-kB SEAP reporter activity,RAW-Dual [1]; [9],2.58
same,NF-kB SEAP reporter activity,RAW-Dual [1]; [10],2.51
CC1(C)OC(=O)C=CC2(C)C1CC(=O)C1(C)C2CCC2(C)C(c3ccoc3)OC(=O)C3OC321 (stereo unspecified),NF-kB SEAP reporter activity,RAW-Dual [1]; [8],0.98
same,NF-kB SEAP reporter activity,RAW-Dual [1]; [4],1.03
CC1(C)OC(=O)C=CC2(C)C1CC(=O)C1(C)C2CCC2(C)C(c3ccoc3)OC(=O)C3OC321 (stereo unspecified) (library stock concentration (final ~1000-fold dilution): 10 mM),NF-kB SEAP reporter activity,RAW-Dual [2]; agonist: LPS (TLR4) 0.1 ug/mL,1.04
same,NF-kB SEAP reporter activity,RAW-Dual [2]; [5],0.875
same,NF-kB SEAP reporter activity,RAW-Dual [2]; [6],1.02
same,NF-kB SEAP reporter activity,RAW-Dual [2]; [7],1.08

# From the supplement of paper PMC10037445
